Test system: HepG2
Assay: GSK_TCMDC: Percent inhibition of human HepG2 cell line. Test compounds present at 10uM.
Format: functional

Compared with `COc1ccc(CNc2ncc(-c3ccsc3)c(-c3nccs3)n2)cc1OC`, `CC(C)(C)c1cc2cc(Nc3ccnc4cc(-c5nccs5)ccc34)ccc2[nH]1.Cl` is lower in Inhibition: 10% for the first, 5% for the second.

Going from `Nc1nc(N)c2c(ccc3c2ccn3Cc2cccc3ccccc23)n1` to `CCC(CC)n1c(C)cc2c3c(N)nc(N)nc3ccc21`, the Inhibition falls from 65% to 61%.

Going from `Cc1cc(C2CCN(CCCCNC(=O)c3ccc(-c4ccc(C#N)cc4)cc3)CC2)c(C)cc1O` to `Cn1cc(C2CCN(CCCCCNC(=O)/C=C/c3ccc(Cl)c(Cl)c3)CC2)c2cc(O)ccc21`, the Inhibition falls from 27% to 11%.

First: Cc1cccc2nc(-c3cccc(-c4cccc(NC(=O)c5cccnc5)c4)c3)[nH]c12
Second: Cc1cccc2nc(-c3cccc(-c4cccc(NC(=O)c5ccc(=O)[nH]n5)c4)c3)[nH]c12
The Inhibition of the first is higher: 28% for the first, 10% for the second.

Going from `COc1ccnc(NCCCNCc2cn(S(=O)(=O)c3ccccc3)c3ccccc23)c1` to `CN(C)CCCNCCS(=O)(=O)c1cccc(Nc2ccc(-c3cccc(N(C)C)c3)cn2)c1`, the Inhibition falls from 57% to 19%.

Going from `O=C(NCCCN1CCC(N2CCCCC2)CC1)C1=Cc2cc(Br)ccc2OC1` to `COc1cc(C(=O)N2COCC(CCCN3CCC(N4CCCC4)CC3)(c3ccc(Cl)c(Cl)c3)C2)cc(OC)c1OC` (stereo not given), the Inhibition falls from 26% to 5%.

First: O=C(c1csc(-c2cccnc2)n1)N1CCc2cc3nccc(N4CCN5CCC[C@H]5C4)c3cc21
Second: Cc1cc(N2CCN(CC3CCN(C)CC3)CC2)nc(Nc2ccc(Br)cc2)n1
The Inhibition of the first is lower: 0% for the first, 31% for the second.

First: CNCC(C)(C)c1nc(-c2ccc(Cl)c(O)c2)c(-c2ccncc2)[nH]1.Cl
Second: Cc1c(-c2cccc(NC(=O)C(C)(C)Oc3ccc(Cl)cc3)c2)nc2ncccn12
The Inhibition of the first is higher: 46% for the first, 0% for the second.

Going from `C1=CN(Cc2ccccc2)C=CC1=C1C=Nc2ccccc21` to `CC(CCNc1c2ccccc2nc2ccccc12)N1CCN(C)CC1.Cl` (stereo not given), the Inhibition rises from 8% to 25%.

Going from `CCOc1ccccc1CNc1nccc(NCc2ccc(Cl)cc2Cl)n1` to `CCCC(CNCc1cccc(OCC)c1)CNc1cc(=O)c2ccccc2[nH]1` (stereo not given), the Inhibition falls from 26% to 0%.

Going from `CN1CCC(NCc2ccc(-c3ccc(Cl)cc3)cc2)CC1` to `O=C(Cc1cccs1)NC(CCCN1CCC(Oc2cccc(Cl)c2)CC1)c1ccc(Cl)c(Cl)c1` (stereo not given), the Inhibition falls from 50% to 39%.

Compared with `Cc1noc(-c2ccccc2)c1CN1CCCC2(CC(C(=O)NCc3cccc(F)c3F)=NO2)C1.O=C(O)C(F)(F)F` (stereo not given), `O=C(O)C(F)(F)F.O=S(=O)(NCCN1CCCC1)c1ccc(-c2cccc(CNCc3ccccc3)c2)s1` is higher in Inhibition: 0% for the first, 44% for the second.

Compared with `CCN(CC)CCN(Cc1ccc(-c2ccc(C(F)(F)F)cc2)cc1)C(=O)Cn1c(SCc2ccc(F)cc2)cc(=O)c2ccccc21.O=C(O)C(O)C(O)C(=O)O`, `CCOC(=O)c1c(CCc2ccc(C(F)(F)F)cc2)nc2c(c1-c1ccc(C(=O)N[C@@H](C)c3ccncc3)cc1)C(=O)N1CCC[C@@H]21` is lower in Inhibition: 50% for the first, 0% for the second.

First: Cc1nc(C)c(CC(=O)Nc2ccc(-c3cccc(-c4nc5cccc(C)c5[nH]4)c3)cc2)s1
Second: Cc1cccc2nc(-c3cccc(-c4cccc(NC(=O)Nc5ccc(Cl)c(Cl)c5)c4)c3)[nH]c12
The Inhibition of the first is higher: 41% for the first, 24% for the second.

Compared with `N=C(N)Nc1nc(-c2cccc(NC(=O)NCc3cccc4ccccc34)c2)cs1`, `CC(=O)c1cccc(NC(=O)NC2CCN(c3ccnc(Nc4ccc(F)cc4)n3)C2)c1` (stereo not given) is lower in Inhibition: 14% for the first, 10% for the second.

Going from `Cl.NCCCCc1c(-c2ccc(Cl)c(Cl)c2)[nH]c2ccc(Cl)cc12` to `COc1cc(C(=O)NCc2nn(CCN3CCC(N4CCCC4)CC3)cc2-c2ccc(Cl)c(Cl)c2)cc(OC)c1OC`, the Inhibition falls from 33% to 16%.

Compared with `CCOc1ccc(-c2nonc2NC(=O)c2ccc(OC)cc2)cc1OCC`, `COc1ccc(NC(=O)[C@H](CC(C)C)Nc2cc(C)nc(NCc3cccc(C)c3)n2)cc1.O=C(O)C(F)(F)F` is higher in Inhibition: 0% for the first, 24% for the second.

First: Cc1cc(N(C)CCN(C)C)nc(Nc2ccc(Br)cc2)n1
Second: Cn1c(=O)c(-c2c(Cl)cccc2Cl)cc2cnc(Nc3ccc(N4CCOCC4)cc3)nc21
The Inhibition of the first is lower: 7% for the first, 64% for the second.

`O=C(c1ccc([N+](=O)[O-])o1)N1CCN(c2nc3c(Cl)cccc3s2)CC1` and `COc1ccc(C2C(C(=O)OC3CCCC3)=C(C)NC3=C2C(=O)CCC3)cc1Br` (stereo not given) are the same in Inhibition: 0% for the first, 0% for the second.

Going from `CC1(C)NC(N)=NC(=N)N1OCOc1ccc(Cl)cc1.Cl` to `Br.CCCCCCCCn1c2c(c(=N)c3c1CCC3)CCC2`, the Inhibition falls from 68% to 47%.
